Tests used:
Assay in all cases: PBM binding z-score (relative to random genomic background probes); higher = stronger binding; sequences stand for … in GC…GCGATTGACAGCGTAGAATGAAGG
[1] = system: FXR:RXRa (NR concentration 270 nM, RXRa partner concentration 90 nM)
Method in brief: (§1)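 The probes on custom Agilent 4×180K protein-binding microarrays were double-stranded, with 34-nt variable regions bearing direct-repeat seeds, single-nucleotide variants, half-site ablations and random human genomic background sequences. Incubation lasted 1 h with ligand-free nuclear receptor dimers in PBS pH 7.4, 2% milk, 0.02% Triton X-100, 1 mM DTT, 0.2 mg/mL BSA and 0.4 mg/ml salmon testes DNA. Antibodies against each partner (one per run) detected bound dimers, and fluorescence scans were regression-normalized. Binding z-scores take the random background probes as reference.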

[2] = system: LXRa:RXRa (NR concentration 270 nM, RXRa partner concentration 90 nM)
Method in brief: as §1

[3] = system: LXRa homodimer (NR concentration 270 nM)
Method in brief: as §1

[4] = system: LXRb:RXRa (NR concentration 270 nM, RXRa partner concentration 90 nM)
Method in brief: as §1

[5] = system: LXRb homodimer (NR concentration 270 nM)
Method in brief: as §1

[6] = system: PPARa:RXRa (NR concentration 270 nM, RXRa partner concentration 90 nM)
Method in brief: as §1

[7] = system: PPARg:RXRa (NR concentration 180 nM, RXRa partner concentration 90 nM)
Method in brief: as §1

[8] = system: PPARg:RXRa 270nM:90nM, anti-RXR (NR concentration 270 nM, RXRa partner concentration 90 nM)
Method in brief: as §1

[9] = system: PPARg:RXRa 30nM:10nM, anti-RXR (NR concentration 30 nM, RXRa partner concentration 10 nM)
Method in brief: as §1

[10] = system: PPARg:RXRa 90nM:30nM, anti-RXR (NR concentration 90 nM, RXRa partner concentration 30 nM)
Method in brief: as §1

[11] = system: PPARg:RXRa DBDmut IVT, anti-RXR (DBD mutation: RXRa K156A/R161A, NR concentration 270 nM, RXRa partner concentration 90 nM)
Method in brief: as §1

[12] = system: PPARg:RXRa IVT, anti-PPARg (NR concentration 270 nM, RXRa partner concentration 90 nM)
Method in brief: as §1

[13] = system: PPARg DBDmut:RXRa IVT, anti-PPARg (DBD mutation: PPARg1 K132A/R137A, NR concentration 270 nM, RXRa partner concentration 90 nM)
Method in brief: as §1

[14] = system: PPARg DBDmut IVT, anti-PPARg (DBD mutation: PPARg1 K132A/R137A, NR concentration 270 nM)
Method in brief: as §1

[15] = system: PPARg homodimer (NR concentration 180 nM)
Method in brief: as §1

[16] = system: PXR:RXRa (NR concentration 270 nM, RXRa partner concentration 90 nM)
Method in brief: as §1

[17] = system: PXR homodimer (NR concentration 270 nM)
Method in brief: as §1

[18] = system: RARa:RXR (NR concentration 270 nM, RXRa partner concentration 90 nM)
Method in brief: as §1

[19] = system: RARa homodimer (NR concentration 270 nM)
Method in brief: as §1

[20] = system: RARb:RXRa (NR concentration 270 nM, RXRa partner concentration 90 nM)
Method in brief: as §1

CCTATTGGTTGACCATAAGGGCAACCGAAGCTCG
PBM binding z-score [1]: 0.484 | PBM binding z-score [2]: -0.0111 | PBM binding z-score [3]: -0.255 | PBM binding z-score [4]: 0.153 | PBM binding z-score [5]: -0.527 | PBM binding z-score [6]: 0.421 | PBM binding z-score [7]: 0.215 | PBM binding z-score [8]: 0.235 | PBM binding z-score [9]: -0.263 | PBM binding z-score [10]: -0.214 | PBM binding z-score [11]: -1.11 | PBM binding z-score [12]: 0.135 | PBM binding z-score [13]: -0.489 | PBM binding z-score [14]: -1.22 | PBM binding z-score [15]: 0.0166 | PBM binding z-score [16]: 0.326 | PBM binding z-score [17]: -0.293 | PBM binding z-score [18]: 0.774 | PBM binding z-score [19]: -0.166 | PBM binding z-score [20]: 1.26

TCTATTAGTTGAAGAGCAACCGACGAGTCCGTTT
PBM binding z-score [1]: 0.119 | PBM binding z-score [2]: 0.663 | PBM binding z-score [3]: -0.0692 | PBM binding z-score [4]: 0.436 | PBM binding z-score [5]: 0.0793 | PBM binding z-score [6]: 0.395 | PBM binding z-score [7]: -0.0464 | PBM binding z-score [8]: 1.45 | PBM binding z-score [9]: 3.13 | PBM binding z-score [10]: 2.28 | PBM binding z-score [11]: 2.11 | PBM binding z-score [12]: -0.0307 | PBM binding z-score [13]: -0.198 | PBM binding z-score [14]: 0.372 | PBM binding z-score [15]: 0.184 | PBM binding z-score [16]: 0.265 | PBM binding z-score [17]: 0.467 | PBM binding z-score [18]: -0.0573 | PBM binding z-score [19]: 0.544 | PBM binding z-score [20]: 0.129

GCTAGCAGGCCAATTGGGTCACTCAATGACGGGC
PBM binding z-score [1]: -0.057 | PBM binding z-score [2]: -0.159 | PBM binding z-score [3]: -0.545 | PBM binding z-score [4]: -0.122 | PBM binding z-score [5]: -1.32 | PBM binding z-score [6]: 1.83 | PBM binding z-score [7]: 1.01 | PBM binding z-score [8]: 1.14 | PBM binding z-score [9]: -0.473 | PBM binding z-score [10]: 0.444 | PBM binding z-score [11]: 2.36 | PBM binding z-score [12]: 3.11 | PBM binding z-score [13]: -0.977 | PBM binding z-score [14]: -0.884 | PBM binding z-score [15]: -0.0833 | PBM binding z-score [16]: 0.184 | PBM binding z-score [17]: -0.704 | PBM binding z-score [18]: 0.585 | PBM binding z-score [19]: -0.664 | PBM binding z-score [20]: 1.54

ATCTCTAGGTAAGACTCAGTTTAGTGAAGAACGC
PBM binding z-score [1]: 0.613 | PBM binding z-score [2]: 0.734 | PBM binding z-score [3]: 0.489 | PBM binding z-score [4]: 0.362 | PBM binding z-score [5]: 0.843 | PBM binding z-score [6]: -0.0694 | PBM binding z-score [7]: 0.158 | PBM binding z-score [8]: 0.112 | PBM binding z-score [9]: 0.213 | PBM binding z-score [10]: 0.579 | PBM binding z-score [11]: 2.06 | PBM binding z-score [12]: 1.06 | PBM binding z-score [13]: 1.01 | PBM binding z-score [14]: 0.79 | PBM binding z-score [15]: 0.494 | PBM binding z-score [16]: 0.177 | PBM binding z-score [17]: 0.554 | PBM binding z-score [18]: 0.162 | PBM binding z-score [19]: 1.22 | PBM binding z-score [20]: 0.222

CCTTACGGGTCACGAGGTTATTGCACGACGAGCG
PBM binding z-score [1]: 6.84 | PBM binding z-score [2]: 4.54 | PBM binding z-score [3]: 0.946 | PBM binding z-score [4]: 4.15 | PBM binding z-score [5]: 0.296 | PBM binding z-score [6]: 6.08 | PBM binding z-score [7]: 7.34 | PBM binding z-score [8]: 6.45 | PBM binding z-score [9]: 3.32 | PBM binding z-score [10]: 5.41 | PBM binding z-score [11]: 4.41 | PBM binding z-score [12]: 5.61 | PBM binding z-score [13]: 1.02 | PBM binding z-score [14]: 0.757 | PBM binding z-score [15]: 3.66 | PBM binding z-score [16]: 4.88 | PBM binding z-score [17]: 0.56 | PBM binding z-score [18]: 6.61 | PBM binding z-score [19]: 1.28 | PBM binding z-score [20]: 4.57

CCTAGCAGGCCTGGGTCACTCAAGCATTTCGCTT
PBM binding z-score [1]: 0.369 | PBM binding z-score [2]: 0.545 | PBM binding z-score [3]: -0.474 | PBM binding z-score [4]: 0.861 | PBM binding z-score [5]: -0.369 | PBM binding z-score [6]: 1.34 | PBM binding z-score [7]: -0.336 | PBM binding z-score [8]: 0.314 | PBM binding z-score [9]: -0.828 | PBM binding z-score [10]: -0.485 | PBM binding z-score [11]: 0.171 | PBM binding z-score [12]: 0.217 | PBM binding z-score [13]: -1.39 | PBM binding z-score [14]: -1.28 | PBM binding z-score [15]: 0.279 | PBM binding z-score [16]: 0.53 | PBM binding z-score [17]: -0.661 | PBM binding z-score [18]: 1.16 | PBM binding z-score [19]: 0.152 | PBM binding z-score [20]: 1.43

CAAACTAGGTCACGAAAGGTCAAACTCGAATGAC
PBM binding z-score [1]: 7.61 | PBM binding z-score [2]: 8.32 | PBM binding z-score [3]: 8.55 | PBM binding z-score [4]: 7.66 | PBM binding z-score [5]: 3.3 | PBM binding z-score [6]: 6.75 | PBM binding z-score [7]: 10.5 | PBM binding z-score [8]: 8.69 | PBM binding z-score [9]: 6.95 | PBM binding z-score [10]: 8.93 | PBM binding z-score [11]: 8.89 | PBM binding z-score [12]: 8.97 | PBM binding z-score [13]: 2.74 | PBM binding z-score [14]: 2.02 | PBM binding z-score [15]: 5.15 | PBM binding z-score [16]: 7.23 | PBM binding z-score [17]: 4.8 | PBM binding z-score [18]: 7.97 | PBM binding z-score [19]: 4.28 | PBM binding z-score [20]: 5.84

— the supplement of paper PMC6555819
